# Experimental data from PubChem BioAssay (EPA / NIEHS).
# Calls of active or inactive are those of the source. Rule for the calls: active = hit-call score of the fitted dose curve at least 0.9, where 1 is the maximum; inactive = score below 0.9.
# Read-out: DNA damage-inducible transcript 3 (DDIT3), DDIT3 (gene 1649)
# Test: LTEA_HepaRG_DDIT3: Life Technologies and Expression Analysis (LTEA) Assay for DNA damage-inducible transcript 3 (DDIT3) using HepaRG (AID 2283488)
# Conditions: mRNA level, 48 h; actives raise or lower the signal
# Procedure, shortened: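 qRT-PCR readout (Fluidigm TaqMan), housekeeping-normalized to ACTB, GAPDH, POLR2A. HepaRG cells, 48 h exposure, 8-point half-log series from 100 uM in 0.5% DMSO, duplicates. Gain or loss of signal fitted against DMSO baseline.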
Structure (SMILES),outcome,AC50
CCCCCCCCCCCCN1CCCC1=O,inactive,
CC#C[C@]1(O)CC[C@H]2[C@@H]3CCC4=CC(=O)CCC4=C3[C@@H](c3ccc(N(C)C)cc3)C[C@@]21C,,29.2 µM (active)
CC(C)(C)c1cccc(C(C)(C)C)c1O,,12.2 µM (active)
CCCCCCCCCCCCc1ccccc1S(=O)(=O)O,,62.1 µM (active)
CCCCCCCCCCCCCCCS(=O)(=O)Oc1ccccc1,inactive,
CCCCOCCO,inactive,
CCCCCCCCC(=O)O,inactive,
CC(=O)CC(C)(C)O,inactive,
CCC(C)(C)C1CCC(O)CC1 (stereo unspecified),inactive,
CC(C)CCCCCCOC(=O)CCCCC(=O)OCCCCCCC(C)C,inactive,
CCCCCCCC(=O)O,inactive,
COC(=O)CCCCC(=O)OC,inactive,
C#C[C@]1(O)CC[C@H]2[C@@H]3CCC4=CC(=O)CC[C@@H]4[C@H]3CC[C@@]21C,inactive,
OCCC(F)(F)C(F)(F)C(F)(F)C(F)(F)C(F)(F)C(F)(F)F,inactive,
C[C@@H]1C[C@H]2[C@@H]3CCC4=CC(=O)C=C[C@]4(C)[C@@]3(F)[C@@H](O)C[C@]2(C)[C@@]1(O)C(=O)COP(=O)(O)O,inactive,
CCOC(=O)CC(O)(CC(=O)OCC)C(=O)OCC,inactive,

Structure (SMILES),outcome,AC50
NC(=O)N1C(=O)C(C(=O)c2cc(Cl)cs2)c2cc(F)c(Cl)cc21 (stereo unspecified),,22.9 µM (active)
COCC(C)OCC(C)O (stereo unspecified),inactive,
CC[C@H](C)[C@@H](C(=O)O)n1sc2ccccc2c1=O,inactive,
Nc1cccc2c(N)cccc12,inactive,
OC1CCCCC1,inactive,
COc1ccc([N+](=O)[O-])cc1N,inactive,
O=c1c(-c2ccc(O)cc2)coc2cc(O)ccc12,inactive,
CCCOc1sc(C(=O)N2CCC(c3cc(CN)ccc3F)CC2)c(C)c1Br,inactive,
CC1=C(/C=C/C(C)=C/C=C/C(C)=C/C(=O)O)C(C)(C)CCC1,inactive,
CC(C)(C)CC(C)(C)c1ccc(O)c(-n2nc3ccccc3n2)c1,inactive,
CC[C@H](c1ccc(O)cc1)[C@@H](CC)c1ccc(O)cc1,inactive,
Cc1cc(CCN2CCN(c3nsc4ccccc34)CC2)cc2c1NC(=O)CC2(C)C,,71.9 µM (active)
c1ccc2c(c1)ccc1ccccc12,inactive,
CCCOC(=O)c1ccc(O)cc1,inactive,
CCc1ccc(CCOc2ccc(CC3SC(=O)NC3=O)cc2)nc1 (stereo unspecified),,91.3 µM (active)
